Measured values reported in PubChem BioAssay (NCATS).
Results filed as inconclusive are left out. Unmarked numbers belong to inactive results. The call rests on the fitted dose curve; in most records, active means well fitted activation curve with a large enough effect; inconclusive means small, poorly fitted or top-dose-only effect; inactive means flat fitted curve, though single readings scatter.

Assay: Primary redox qHTS assay for identification of artifact compounds. (AID 1845223);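 further: 0% = DMSO and 100% = reference compound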
Conditions: Amplex Red/HRP redox cycling with DTT, fluorescence; series mostly up to 53.8 µM; redox activity (% of DA3003): at the top concentration
Outline: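 Redox-cycling detection via DTT (250 uM final) oxidation coupled to Amplex Red (25 uM)/HRP (250 mU/mL) in HBSS. 15 min preincubation plus 30 min after DTT, room temperature. Ex/Em 525/598 nm; 4-parameter Hill fit against DMSO and 10 uM DA3003.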

Row | Structure (SMILES) | redox activity (% of DA3003)
1 | CC(CC12CCCN1C(=O)C1CCCN1C2=O)OC(N)=O (stereo unspecified) | -17.4%
2 | O=C(Cc1ccccc1)OC[C@H]1O[C@H](O[C@H]2O[C@H](CO)[C@@H](O)[C@H](O)[C@H]2O)[C@H](O)[C@@H](O)[C@@H]1O | -9.93% [at 25.6 µM]
3 | Cn1cc(Nc2cnccc2C(=O)O)c2cccnc21 | 0.278%
4 | COc1cc(O)cc(C)c1C(=O)O[C@H]1[C@@H](O)[C@@H](n2ccc(=O)[nH]c2=O)O[C@@H]1CO | -13.4% [at 25.6 µM]
5 | CN1CCN(c2nc(-c3ccc(C(=O)NC4(C(=O)NCC#N)CCCCC4)cc3)cs2)CC1 | 15.9%
6 | C/C=C/C=C/C(=O)OC1CC/C=C/C(O)C(O)C(CCC)OC1=O (stereo unspecified) | -2.24%
7 | COc1ccc(/C=C/C(=O)O[C@@H]2[C@@H](OC(C)=O)[C@@H](OC(C)=O)[C@H](O[C@H]3[C@@H]4C=CO[C@@H](O[C@@H]5O[C@H](CO)[C@@H](O)[C@H](O)[C@H]5O)[C@@H]4[C@@]4(CO)O[C@@H]34)O[C@H]2C)cc1 | 6.74% [at 25.6 µM]
8 | C=C1CCC2[C@](C)(CO)CCC[C@@]2(C)[C@@H]1CCC1=CCOC1=O (stereo partly specified) | 4.01%
9 | O=C(NCCN1CCCC1)c1cc(-c2ccc(CN3CCOCC3)cc2)nc2ccc(F)cc12 | 15.9% [at 25.6 µM]
10 | NC[C@@H]1O[C@@H](O[C@@H]2[C@@H](O[C@@H]3O[C@H](CO)[C@@H](O)[C@H]3O)[C@H](O)[C@@H](N)C[C@H]2N)[C@@H](N)[C@H](O)[C@H]1O | -8.2% [at 11.5 µM]
11 | CC(=O)OC1C(O)/C(C)=C\C2C(OC(=O)c3ccccc3)C(C)CC2(OC(C)=O)C(OC(C)=O)C(C)/C=C/C(C)(C)C1OC(C)=O (stereo unspecified) | 3.98% [at 25.6 µM]
12 | CN1CCN(C(=O)c2cc3cc(Cl)ccc3[nH]2)CC1 | -7.16%
13 | COCCN1CCC(C(=O)NO)(S(=O)(=O)c2ccc(Oc3ccc(OC(F)(F)F)cc3)cc2)CC1 | 17.8%
14 | C[C@H]1[C@H](C)C[C@@H](C(=O)O)C2CC[C@]3(C)C(=CC[C@@H]4[C@@]5(C)CC[C@H](O)C(C)(C)[C@@H]5CC[C@]43C)[C@@H]21 (stereo partly specified) | -0.177%
15 | CC1(C)CC[C@]2(C(=O)O[C@@H]3O[C@H](CO)[C@@H](O)[C@H](O)[C@H]3O)CC[C@]3(C)C(=CCC4[C@@]5(C)C[C@H](O)[C@H](O[C@@H]6O[C@H](C(=O)O)[C@@H](O)[C@H](O)[C@H]6O)[C@@](C)(CO)C5CC[C@]43C)C2C1 (stereo partly specified) | -11.2% [at 11.5 µM]
16 | CN(C)c1ccc(C2O[C@@H](c3ccccc3)C[C@H](c3ccccc3)O2)cc1 (stereo partly specified) | -0.42%
17 | C/C=C(\C)C(=O)OC[C@H]1O[C@@H](O[C@H]2[C@@H](O[C@H]3O[C@H](COC(=O)/C(C)=C/C)[C@@H](O)[C@H](O)[C@H]3O[C@@H]3O[C@H](COC(=O)/C(C)=C/C)[C@@H](O)[C@H](OC(=O)/C(C)=C/C)[C@H]3O)O[C@H](COC(=O)/C(C)=C/C)[C@@H](O)[C@@H]2O)[C@H](O)[C@@H](O)[C@@H]1O | -2.39% [at 11.5 µM]
18 | Cc1cc(-c2nncc3c(C(C)(C)C)c(OCc4ncnn4C)nn23)no1 | 5.9%
19 | Cc1nnc(-c2ccc3occ(-c4ccc(S(C)=O)cc4)c3c2)o1 (stereo unspecified) | 8.34%
20 | CC1C2=CC(=O)OC2(O)CC2C1C(O)CC1C(C)(CO)CCCC21C (stereo unspecified) | -12.3%
21 | CC(C)=CCC[C@](C)(O[C@@H]1O[C@H](CO[C@@H]2O[C@@H](CO)[C@H](O)[C@H]2O[C@@H]2OC[C@@H](O)[C@H](O)[C@H]2O)[C@@H](O)[C@H](O)[C@H]1O)[C@H]1CC[C@]2(C)[C@@H]1[C@H](O)CC1[C@@]3(C)CC[C@H](O[C@@H]4O[C@H](CO)[C@@H](O)[C@H](O)[C@H]4O[C@@H]4O[C@H](CO)[C@@H](O)[C@H](O)[C@H]4O)C(C)(C)C3CC[C@]12C (stereo partly specified) | -2.65% [at 11.5 µM]
22 | NC[C@H]1CCC[C@@H](CNC(=O)[C@@H](Cc2c[nH]c3ccccc23)NC(=O)N2CCC3(C=Cc4ccccc43)CC2)C1 | 3.3%
23 | COc1ccnc2[nH]cc(C(=O)C(=O)N3CCN(C(=O)c4ccccc4)CC3C)c12 (stereo unspecified) | 3.82%
24 | C[C@]12CC[C@@H]3c4ccc(O)cc4CC[C@H]3[C@@H]1C[C@@H](O[C@@H]1O[C@H](C(=O)O)[C@@H](O)[C@H](O)[C@H]1O)[C@@H]2O | -0.309%
25 | COc1cccc(C(=O)NCCNc2nc3cc(C)cc(C)c3cc2C#N)c1 | -6.46%
26 | COc1cc(/C=C/C(=O)OC[C@H]2O[C@@H](OC3OC=C(C(=O)O)C4C(O)CC(C)(O)C34)[C@H](O)[C@@H](O)[C@@H]2O)cc(OC)c1O (stereo partly specified) | -0.43% [at 25.6 µM]
